Drawing on PubChem BioAssay, this text covers z-score and composite z-score for 9 compounds.

Activity calls are given as the source filed them.

Assay [1] in a line: E. coli DRC41 culture turbidity changes, primary screen, E. coli filamentation inducer project, strain DRC41, OD650, 48 h (AID 1152).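 Note: E. coli MC1000 strain DRC41 lacking acrAB efflux pump and sulA.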 As to conditions: E. coli DRC41 (acrAB sulA), higher = more signal, called active from +8 up or from −8 down.
Assay [2] in a line: small-molecule binders of probe aLefty1, primary screen, biochemical, small-molecule microarray, 635/667 nm fluorescence (AID 1153).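 Note: score merges spot fluorescence with signal-to-noise ratio from the scanned slide images.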 As to conditions: higher = more signal.
Assay [3] in a line: PSAC antagonists in infected red cells, primary screen, cell-based, P. falciparum Indochina, OD700, 1 h (AID 1154). The conditions noted are these: P. falciparum Indochina infected RBC osmotic lysis, higher = more signal, called active from +8 up or from −8 down.
Assay [4] can be described thus: PSAC antagonists in infected red cells, primary screen, cell-based, P. falciparum Indochina, OD700, 2 h (AID 1155).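 Note: lysis reports solute entry through the parasite surface anion channel PSAC; channel blockers reduce lysis of infected cells.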 As to conditions: P. falciparum Indochina infected erythrocytes, osmotic lysis OD700; higher = more signal, called active from +8 up or from −8 down.
Assay [5] can be described thus: osmotic lysis modulators in infected erythrocytes, primary screen, PSAC antagonist project, cell-based, P. falciparum Indochina, OD700, 3 h (AID 1156). As to conditions: higher = more signal, called active from +8 up or from −8 down.
Assay [6] can be described thus: PSAC antagonists in infected red cells, primary screen, cell-based, P. falciparum Indochina, OD700, 18 h (AID 1157). As to conditions: P. falciparum Indochina infected erythrocytes, osmotic lysis OD700, 18 h; higher = more signal, called active from +8 up or from −8 down.
Assay [7] is described as follows: modulators of S6 phosphorylation in cells, primary screen, cell-based, A549, cytoblot, luminescence, serum-stimulated (AID 1158).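 Note: serum-stimulated A549 lung adenocarcinoma cells; signal is phosphorylated S6 detected by cytoblot immunostaining with HRP secondary.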 The conditions noted are these: A549 phospho-S6 cytoblot, 5 h, higher = more signal.
The target of assay [8] is NADPH oxidase 2 (Homo sapiens) (UniProt P04839). As to the kind of experiment: NOX2-dependent H2O2 signal modulators, primary screen, NOX inhibitor project, cell-based, HEK293-NOX2, PMA-stimulated, Amplex Red fluorescence (AID 1159). Note: test concentration not given here. As to conditions: 45 min, higher = more signal, called active from +8 up or from −8 down.
Assay [9] addresses NADPH oxidase 4 (Homo sapiens) (UniProt Q9NPH5). As to the kind of experiment: NOX4-dependent H2O2 signal modulators, primary screen, NOX inhibitor project, cell-based, HEK293-NOX4, tetracycline-induced, Amplex Red fluorescence (AID 1160). As to conditions: 45 min, higher = more signal, called active from +8 up or from −8 down.
For assay [10], the target named is NADPH oxidase 5 (Homo sapiens) (UniProt Q96PH1). Nature of the assay: NOX5-dependent H2O2 signal modulators, primary screen, NOX inhibitor project, cell-based, HEK293-NOX5, Amplex Red fluorescence (AID 1161). The conditions noted are these: HEK293-NOX5, ionomycin, 45 min, higher = more signal.
A short description of assay [11]: A549 cell viability effects, profiling panel, calcein-AM fluorescence, 48 h, basal (AID 1162). Note: test concentration not given here. As to conditions: higher = more signal.
Assay [12] can be described thus: adipocyte viability effects, profiling panel, cell-based, 3T3-L1 adipocytes, calcein-AM fluorescence, 48 h, basal (AID 1163). Note: test concentration not given here. The conditions noted are these: 3T3-L1 adipocytes viability, higher = more signal.
A short description of assay [13]: HepG2 cell viability effects, profiling panel, calcein-AM fluorescence, 48 h, basal (AID 1164). Note: test concentration not given here. The conditions noted are these: higher = more signal.
A short description of assay [14]: MM1S cell viability effects, profiling panel, calcein-AM fluorescence, 48 h, basal (AID 1165).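 Note: viability of MM1S multiple myeloma cells under basal unstimulated conditions; test concentration not given here.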 The conditions noted are these: higher = more signal.
A short description of assay [15]: basal RPMI8226 viability, no added stimulus, profiling panel, cell-based, calcein-AM fluorescence, 48 h, PK04 Diversity Set (AID 1166).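 Note: cells grown under basal conditions without added stimulus; test concentration not given here.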 As to conditions: RPMI8226 myeloma viability, higher = more signal.
A short description of assay [16]: basal HepG2 mitochondrial membrane potential changes, profiling panel, cell-based, JC-1 fluorescence, 24 h, 100 nL compound (AID 1167). Note: test concentration not given here. As to conditions: higher = more signal.
Assay [17] in a line: basal 3T3-L1 adipocyte mitochondrial potential changes, profiling panel, cell-based, JC-1 fluorescence, 3T3-L1 adipocytes, 24 h, 100 nL compound (AID 1168). Note: test concentration not given here. The conditions noted are these: JC-1 mitochondrial fluorescence, higher = more signal, called active from +8 up or from −8 down.
Assay [18] in a line: basal RPMI8226 mitochondrial membrane potential changes, profiling panel, cell-based, JC-1 fluorescence, 24 h, 100 nL compound (AID 1169). Note: test concentration not given here. The conditions noted are these: RPMI8226 myeloma, JC-1 mitochondrial potential fluorescence, higher = more signal.
A short description of assay [19]: basal MM1S mitochondrial membrane potential changes, profiling panel, cell-based, JC-1 fluorescence, 24 h, 100 nL compound (AID 1170). Note: test concentration not given here. The conditions noted are these: higher = more signal.
Assay [20] can be described thus: A549 lung cancer cell viability effects, profiling panel, resazurin fluorescence, 24 h, PK04 Diversity Set (AID 1171). Note: test concentration not given here. The conditions noted are these: higher = more signal, called active from +8 up or from −8 down. Background: Resazurin is reduced to fluorescent resorufin, in cell work by metabolically active cells.

Chain of NADPH oxidase 2 (Homo sapiens) (P04839 whole entry, looked up): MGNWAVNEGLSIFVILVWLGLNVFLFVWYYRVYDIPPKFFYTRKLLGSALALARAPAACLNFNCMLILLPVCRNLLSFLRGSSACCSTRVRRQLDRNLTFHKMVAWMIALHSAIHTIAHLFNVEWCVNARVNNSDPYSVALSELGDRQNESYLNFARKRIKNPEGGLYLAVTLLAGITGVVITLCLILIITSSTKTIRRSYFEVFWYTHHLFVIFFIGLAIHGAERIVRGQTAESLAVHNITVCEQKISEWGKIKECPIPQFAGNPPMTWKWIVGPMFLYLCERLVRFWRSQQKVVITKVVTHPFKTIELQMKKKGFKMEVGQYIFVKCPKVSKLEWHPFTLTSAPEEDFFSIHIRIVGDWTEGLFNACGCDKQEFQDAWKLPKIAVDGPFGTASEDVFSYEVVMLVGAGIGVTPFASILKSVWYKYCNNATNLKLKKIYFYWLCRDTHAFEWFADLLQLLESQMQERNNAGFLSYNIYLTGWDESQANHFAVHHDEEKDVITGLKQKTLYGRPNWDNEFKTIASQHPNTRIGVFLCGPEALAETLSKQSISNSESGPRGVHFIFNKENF
Chain of NADPH oxidase 4 (Homo sapiens) (Q9NPH5 whole entry, looked up): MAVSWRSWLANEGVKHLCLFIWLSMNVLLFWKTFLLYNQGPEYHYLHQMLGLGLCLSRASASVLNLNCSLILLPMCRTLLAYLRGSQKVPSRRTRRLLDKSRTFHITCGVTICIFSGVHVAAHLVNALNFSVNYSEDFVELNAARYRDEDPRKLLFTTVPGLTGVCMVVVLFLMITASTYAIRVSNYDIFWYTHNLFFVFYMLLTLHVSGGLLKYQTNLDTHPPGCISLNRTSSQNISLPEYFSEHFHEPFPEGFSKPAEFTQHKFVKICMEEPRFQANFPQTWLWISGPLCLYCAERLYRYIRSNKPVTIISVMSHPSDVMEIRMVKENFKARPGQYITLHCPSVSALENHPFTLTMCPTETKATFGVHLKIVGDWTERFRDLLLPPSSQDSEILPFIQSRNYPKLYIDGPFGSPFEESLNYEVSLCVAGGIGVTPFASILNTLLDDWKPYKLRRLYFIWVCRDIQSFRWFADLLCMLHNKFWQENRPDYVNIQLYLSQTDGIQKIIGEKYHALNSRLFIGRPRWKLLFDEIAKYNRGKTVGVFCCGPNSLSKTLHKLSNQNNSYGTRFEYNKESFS
Chain of NADPH oxidase 5 (Homo sapiens) (Q96PH1 whole entry, looked up): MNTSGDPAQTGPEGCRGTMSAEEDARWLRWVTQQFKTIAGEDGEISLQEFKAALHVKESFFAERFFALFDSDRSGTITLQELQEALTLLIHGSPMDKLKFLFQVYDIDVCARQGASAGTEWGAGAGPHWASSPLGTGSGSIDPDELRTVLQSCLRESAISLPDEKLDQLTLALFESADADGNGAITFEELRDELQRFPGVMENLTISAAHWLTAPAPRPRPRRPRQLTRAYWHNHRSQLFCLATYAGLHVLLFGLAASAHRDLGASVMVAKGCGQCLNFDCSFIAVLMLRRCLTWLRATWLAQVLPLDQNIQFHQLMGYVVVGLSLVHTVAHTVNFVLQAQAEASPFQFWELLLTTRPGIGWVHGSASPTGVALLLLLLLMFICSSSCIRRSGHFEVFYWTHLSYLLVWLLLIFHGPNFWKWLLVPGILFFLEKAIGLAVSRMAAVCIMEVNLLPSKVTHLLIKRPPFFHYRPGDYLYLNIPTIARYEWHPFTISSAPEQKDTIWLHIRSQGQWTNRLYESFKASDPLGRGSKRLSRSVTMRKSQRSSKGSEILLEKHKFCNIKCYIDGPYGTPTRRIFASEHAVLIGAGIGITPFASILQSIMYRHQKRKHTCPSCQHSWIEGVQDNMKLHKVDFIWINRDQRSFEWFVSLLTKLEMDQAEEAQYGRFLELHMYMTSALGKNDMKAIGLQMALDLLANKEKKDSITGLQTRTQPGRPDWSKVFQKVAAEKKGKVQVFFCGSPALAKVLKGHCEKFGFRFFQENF

Regarding `CC(C)(C)N1CC=CC23O[C@@H]4/C=C\CCCOC(=O)C4[C@H]2C(=O)N(CCCCCCO)[C@@H]3C1=O` (stereo not given in full), the z-score in assay [1] is 1.88 (inactive); in assay [3], 1.64 (inactive); in [4], -0.353 (inactive); in [5], 0.703 (inactive); in assay [6], -0.331 (inactive); in assay [7], 1.97. The z-score is 0.834 (inactive) in [8]; -0.0239 (inactive) in [9]; 2.04 in assay [10]; 0.0079 in assay [11]; 0.164 in [12]; 0.797 in assay [13]. In addition, the z-score in assay [14] was 1.83; in assay [15], -0.0296; in assay [16] it was 1.17; in [17], 1.04 (inactive); in assay [18], 0.116; in [19], -0.892. In assay [20], the z-score was 0.204 (inactive). Moreover, the composite z-score in [2] was 0.0903.
As to `C=CCNC(=O)[C@@H]1[C@H]2C(=O)O[C@H](c3ccccc3)[C@H](c3ccccc3)N2[C@H](c2ccccc2OCCO)[C@@]12C(=O)N(C(=O)OCCOC)c1ccc(C#CCCO)cc12`, the z-score is -0.288 (inactive) in [1]; 2.62 (inactive) in assay [3]; 1.15 (inactive) in [4]; 0.123 (inactive) in assay [5]; 0.167 (inactive) in [6]; 0.568 in assay [7]. Also, the z-score in assay [8] is 1.57 (inactive); in assay [9], 1.31 (inactive); in assay [10], 0.165; in assay [11], 0.614; in [12], 0.393; in assay [13], 1.53. The z-score in [14] is -0.02; in assay [15] it was -0.615; in [16], -0.332; in assay [17], 0.507 (inactive); in assay [18] it was -0.868; in assay [19], -1.46. Further, the z-score in assay [20] was -0.0256 (inactive). For the same compound, in assay [2], the composite z-score came to 0.209.
For `[N-]=[N+]=NCc1ccccc1C[C@]1(C(=O)N2CCCCC2)N=C(c2ccc(OCCCO)cc2)O[C@H]1c1ccccc1`, the z-score is 0.74 (inactive) in assay [1]; 20.4 (active) in assay [3]; 5.49 (inactive) in assay [4]; 3.48 (inactive) in assay [5]; 2.04 (inactive) in [6]; 1.38 in [7]. The z-score was -1.16 (inactive) in assay [8]; -0.0602 (inactive) in assay [9]; -0.924 in [10]; -0.888 in assay [11]; 0.252 in assay [12]; -0.923 in [13]. Further, the z-score in assay [14] was -2.59; in assay [15] it was -4.27; in assay [16], 0.117; in assay [17], 0.845 (inactive); in [18], -1.14; in [19], -2.38. The z-score in [20] was -0.136 (inactive). The same compound displayed a composite z-score in [2] of 0.118.
As for `CCCCC(=C=CC[C@@H](O)c1cccc(OCCO)c1)C[C@@H](O)COCc1ccccc1`, the z-score is 1.76 (inactive) in assay [1]; 16.3 (active) in assay [3]; 1.3 (inactive) in assay [4]; 0.605 (inactive) in [5]; -1.07 (inactive) in assay [6]; 2.58 in [7]. The z-score in assay [8] is -1.61 (inactive); in assay [9] it was -1.01 (inactive); in assay [10], -2.47; in assay [11], 1.1; in assay [12] it was 1.79; in assay [13], 1.3. The z-score is -1.21 in assay [14]; 0.286 in assay [15]; -0.0343 in assay [16]; 0.436 (inactive) in [17]; -0.785 in [18]; -0.91 in assay [19]. Further, in [20], the z-score was -0.0721 (inactive). Further, the composite z-score in assay [2] was -0.101.
On to `CCCCC(O)C1C=CC2C(=O)NC(=O)C2N1Nc1ccc(Cl)cc1Cl` (stereo not given), for which the z-score in assay [1] was -1.73 (inactive); in assay [3], 2.42 (inactive); in assay [4], 1.53 (inactive); in assay [5], 0.39 (inactive); in assay [6], 0.998 (inactive); in assay [7], -0.787. Also, the z-score was -0.461 (inactive) in assay [8]; -5.64 (inactive) in [9]; -3.41 in assay [10]; -1.99 in assay [11]; 0.266 in assay [12]; -2.39 in assay [13]. For the same compound, the z-score in [14] was -1.55; in assay [15] it was -2.27; in assay [16], -2.38; in assay [17], -0.831 (inactive); in assay [18] it was -0.64; in assay [19], 0.724. For the same compound, the z-score in [20] was -1.99 (inactive). For the same compound, in [2], the composite z-score turned out to be 0.396.
In the case of `COc1cc(OC)c(C(O)C2C=CC3C(=O)N(c4ccccc4)C(=O)C3N2Nc2ccccc2F)cc1Br` (stereo not given), the z-score in [1] is -1.76 (inactive); in assay [3] it was 7.23 (inactive); in assay [4], 2.36 (inactive); in assay [5] it was 0.449 (inactive); in [6], 1.54 (inactive); in assay [7] it was -0.822. In addition, the z-score in assay [8] is -1.32 (inactive); in assay [9], -4.43 (inactive); in assay [10], -2.21; in [11], -1.06; in assay [12] it was -1.41; in assay [13], 0.302. Also, the z-score is -0.303 in assay [14]; -0.308 in [15]; -2.04 in assay [16]; -1.17 (inactive) in [17]; 0.26 in [18]; -0.645 in assay [19]. For the same compound, the z-score in assay [20] is -0.568 (inactive). In [2], this compound displayed a composite z-score of 0.692.
For the compound `CC(C)C[C@@H]1NC(=O)[C@H]2C[C@@H](C(=O)NCCCCCNC(=O)CS)[C@@H](c3ccc(O)cc3)N2C1=O`, the z-score was 0.213 (inactive) in assay [1]; 3.25 (inactive) in assay [3]; 0.945 (inactive) in assay [4]; 0.256 (inactive) in [5]; 0.277 (inactive) in [6]; -0.277 in [7]. The z-score in [8] is 1 (inactive); in assay [9] it was -0.828 (inactive); in assay [10], 0.918; in assay [11], -0.286; in assay [12], 0.709; in [13], -0.724. Moreover, the z-score was -1.04 in assay [14]; -1.36 in [15]; -0.686 in assay [16]; -0.372 (inactive) in [17]; -0.113 in assay [18]; -0.611 in [19]. Besides, in assay [20], the z-score is -0.858 (inactive). Also, the composite z-score in assay [2] is -0.549.
Consider `COCCOC(=O)N1C(=O)[C@@]2(c3cc(C#CCC(C(=O)OC)C(=O)OC)ccc31)[C@H](C(N)=O)[C@H]1C(=O)O[C@H](c3ccccc3)[C@H](c3ccccc3)N1[C@@H]2c1ccc(OCCO)cc1`, for which the z-score in assay [1] was -0.886 (inactive); in [3] it was 28.9 (active); in [4], 16.1 (active); in [5], -1.71 (inactive); in assay [6] it was 2.01 (inactive); in assay [7] it was -0.275. For the same compound, the z-score is 1.75 (inactive) in assay [8]; 1.24 (inactive) in assay [9]; 0.515 in assay [10]; -0.0635 in assay [11]; 0.0923 in assay [12]; 0.103 in assay [13]. For the same compound, the z-score was -2.16 in [14]; -3.21 in [15]; -1.47 in [16]; 0.47 (inactive) in assay [17]; -1.09 in assay [18]; -1.26 in assay [19]. For the same compound, the z-score in assay [20] is 0.214 (inactive). The same compound displayed a composite z-score in assay [2] of 0.146.
With `C=CCC(OC(C)=O)[C@@H]1[C@@H](N(Cc2cc3ccccc3o2)C(=O)Cc2ccc(OC)cc2)c2cc(OCCCO)ccc2N1C(=O)Cc1ccc(OC)cc1` (stereo not given in full), the z-score is -0.759 (inactive) in assay [1]; 2.19 (inactive) in assay [3]; 0.297 (inactive) in [4]; 1.23 (inactive) in assay [5]; 0.336 (inactive) in [6]; -0.0725 in [7]. The z-score in [8] is -0.685 (inactive); in [9] it was -0.727 (inactive); in assay [10], -2.19; in [11], 0.3; in assay [12], 1.71; in assay [13] it was 0.128. Further, the z-score in assay [14] was 0.708; in assay [15] it was -1.74; in [16] it was 2.14; in assay [17], -0.184 (inactive); in [18], -0.566; in [19], 0.799. In assay [20], the z-score is -0.914 (inactive). In [2], this compound had a composite z-score of 0.0091.
